Beta apoptosis = beta cell apoptosis inhibition; protection from apoptosis, % (no concentration beside the values); INS-1E cytokine-induced death, ATP luminescence, 48 h; percent of positive-control rescue, neutral wells zero; 300,000 compounds, 0.8% hits; AID 435005;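 active = Every replicate reaches about 75%, or at least half do and their mean reaches it too, limit read from the data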;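 note: 0% = cytokine-treated negative control wells and 100% = positive control rescue; higher means more ATP so stronger rescue from cytokine killing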
697 NFkB inh = lowers PMA/ionomycin-induced NF-kB signal in 697 B cells | 697 B-cell NF-kB luciferase reporter, 16 h | inhibition, % at 4 µM | 330,000 compounds, 0.33% hits | AID 435022; in the data active = inhibition above about 35%
NTR1 ag = activates human neurotensin receptor 1 | 330,000 compounds, 0.17% hits | AID 493036 | activation, % at 20 µM | NTR1-U2OS beta-arrestin-GFP spot imaging, agonist mode;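 active = activation at or above 40% of the spot to cytoplasm intensity ratio, with at least 20 cells analyzed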;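 note: 0% = DMSO without peptide and 100% = 100 nM NTR1 peptide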
Target sequence (P30989 whole entry, looked up): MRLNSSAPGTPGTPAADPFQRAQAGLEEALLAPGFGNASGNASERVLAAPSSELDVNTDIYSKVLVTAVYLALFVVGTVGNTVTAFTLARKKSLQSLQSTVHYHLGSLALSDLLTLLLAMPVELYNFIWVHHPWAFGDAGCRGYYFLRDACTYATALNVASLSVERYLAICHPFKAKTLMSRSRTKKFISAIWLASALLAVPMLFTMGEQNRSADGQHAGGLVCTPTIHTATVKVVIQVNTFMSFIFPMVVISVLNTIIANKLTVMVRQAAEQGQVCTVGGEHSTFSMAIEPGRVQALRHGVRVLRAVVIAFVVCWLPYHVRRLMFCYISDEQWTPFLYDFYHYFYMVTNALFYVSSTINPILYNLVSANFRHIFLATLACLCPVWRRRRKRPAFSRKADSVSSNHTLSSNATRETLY
Jurkat NFkB inh = lowers PMA/ionomycin-induced NF-kB signal in Jurkat cells. PMA/ionomycin-induced NF-kB luciferase reporter, luminescence. inhibition, % at 4 µM. 330,000 compounds, 0.53% hits; in the data active = inhibition above about 50%
Mdm2 MdmX PPI = inhibitors of human Mdm2/MdmX interaction; 330,000 compounds, 3% hits; O15151+Q00987; SaOS-2 split-luciferase Mdm2/MdmX complementation, luminescence; inhibition, % at 8 µM; AID 485346;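 active = inhibition of at least 50% at 8 µM in the primary screen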
Bfl-1 A1 inh = inhibitors of the anti-apoptotic protein A1, read as caspase activation; 330,000 compounds, 0.066% hits; MEF A1-2A-BIM cells, Caspase-Glo 3/7 luminescence, 3 h; percent of clofoctol response, vehicle zero; caspase activation, % (no concentration beside the values); AID 2462;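 active = over half of replicate activation scores above 10%, or exactly half above 10 with the replicate mean above 10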
Jurkat NFkB conf = lowers PMA/ionomycin-induced NF-kB signal in Jurkat cells. Jurkat NF-kB luciferase, 16 h. inhibition, % at 4 µM. AID 435020. shares compounds with Jurkat NFkB inh. 2,700 compounds, 27% hits;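 active = inhibition reaching about 45% at 4 µM in either replicate, limit read from the data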;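 note: plate controls were PMA/ionomycin stimulated DMSO wells for no effect and unstimulated DMSO wells for full effect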
697 NFkB conf = inhibitors of the PMA/ionomycin-induced NF-kB reporter in 697 B cells, retest; AID 449746; inhibition, % at 4 µM; 2,000 compounds, 35% hits; 697 B-cell NF-kB luciferase, 16 h; shares compounds with 697 NFkB inh; in the data active = inhibition mostly above about 28%, no sharp cut-off; inactive = mostly below about 22%
Numbers without * were called inactive; i = inactive; . = no result shown. Hits are enriched below; roughly 3.8% of the tested compounds scored in any of these assays.

SMILES	Beta apoptosis	697 NFkB inh	NTR1 ag	Jurkat NFkB inh	Mdm2 MdmX PPI	Bfl-1 A1 inh	Jurkat NFkB conf	697 NFkB conf
O=C(Nc1ccccc1)c1cc(-c2ccccc2Cl)no1	-3	0	0	-172	-89	-4	-41	.
Cc1ccc(/C=N/Nc2cccc3cccnc23)c(O)c1	8	-123	15	-152	-223	-10	-77	.
CCOc1ccc(/C=C2\SC(=S)N(CCC(=O)O)C2=O)cc1	-3	77*	1	52*	28	-4	61*	66*
CC#CC[N+](C)(C)CC(=O)c1ccccc1	-3	1	2	6	-25	1	.	.
N=c1cc(C2(O)CCCCC2)n2c(nc3ccccc32)s1	-1	-284	0	-161	-43	-3	-89	-214
O=C(c1ccccc1)N1CCN(Cc2c[nH]c3ccccc23)CC1	-1	-8	-2	11	-14	0	.	.
CCc1cc2c(Sc3nc4ccccc4s3)ncnc2s1	-38	83*	7	100*	28	0	96*	64*
Cc1nc(/C=C/c2ccccc2)[nH]c(=O)c1-c1ccccc1	14	-254	3	6	-10	-1	.	-163
COc1ccc(OC)c(NC(=O)CSc2ncnc3c2cnn3-c2ccccc2Cl)c1	129*	71*	-2	50*	-12	0	65*	50*
NS(=O)(=O)c1ccc(CNC(=O)c2cc(S(=O)(=O)N3CCOCC3)c(Cl)cc2Cl)cc1	.	3	0	11	-15	.	.	.
Cc1ccc(N/C=C/c2onc(C)c2[N+](=O)[O-])cc1	7	-243	-1	-221	-141	-6	8	.
CCC(=O)NC1=C(NC(C)c2ccccc2)C(=O)c2ccccc2C1=O (stereo not given)	.	13	-1	-12	8	1	.	.
O=C(c1cccs1)N1CCc2c([nH]c3ccccc23)C1c1ccccn1 (stereo not given)	-7	17	0	6	11	0	.	.
CCCNC(=O)c1ccc2nc(-c3ccccc3)c(-c3ccccc3)nc2c1	1	7	2	2	11	2	.	.
COC(=O)COc1cccc2c(=O)n(CC(=O)N3CCCCC3)ccc12	-2	43*	1	-6	16	1	.	6
c1ccc2sc(Sc3ncnc4sccc34)nc2c1	-44	63*	1	98*	44	1	53*	60*
Cc1ccc(C(=O)/C=C\Nc2ccc(C)c(C)c2)cc1	-8	-146	4	-162	-199	-4	-18	.
Cc1cccnc1Nc1nc(-c2ccccc2)cs1	.	-252	8	-152	-219	-7	-93	-232
Cc1ccc(Nc2nc(N)nc(-c3oc4ccccc4c3C)n2)cc1	67	-480	21	37	26	1	.	i
CC(C)C(=O)NC(c1cccc([N+](=O)[O-])c1)c1c(O)ccc2ccccc12 (stereo not given)	-4	23	5	-4	5	1	.	.
O=C(CSc1nnnn1C1CC1)N1CCN(Cc2ccccc2F)CC1	-13	4	-1	-3	7	0	.	.
O=C1NC(c2ccc(Cl)c([N+](=O)[O-])c2)Nc2ccccc21 (stereo not given)	1	-4	5	-1	-22	1	.	.
O=C(Cc1c(F)cccc1Cl)NNC(=O)c1ccc(Br)s1	1	-2	1	2	-11	2	.	.
O=C(/C=C\Nc1cccc(F)c1)c1ccc2c(c1)OCO2	-16	-411	2	-171	-27	-10	-142	-228
O=S(=O)(c1ccc(Br)s1)N1CCN(CCc2ccccc2)CC1	3	17	-2	-3	-3	0	.	.
SMILES	Beta apoptosis	697 NFkB inh	NTR1 ag	Jurkat NFkB inh	Mdm2 MdmX PPI	Bfl-1 A1 inh	Jurkat NFkB conf	697 NFkB conf
C=CCNc1cc(=O)n(Cc2ccccc2)c(=O)[nH]1	4	-4	1	-6	-4	0	.	.
O=C(CN1C(=O)NC2(CCCC2)C1=O)N1CCN(S(=O)(=O)c2cc(Cl)ccc2Cl)CC1	3	10	-2	6	4	0	.	.
Cc1c(/C=C2\SC(=O)N(CC(=O)Nc3ccc4c(c3)OCO4)C2=O)c2ccccc2n1C	4	9	1	12	39	0	.	.
Cc1cccc(C)c1N/C=C/c1onc(C)c1[N+](=O)[O-]	-5	14	1	-12	9	0	.	.
O=C(Nc1ccc(NC(=O)c2cccs2)cc1)c1cccs1	0	-1	0	-82	37	-3	.	.
CCOC(=O)C1=C(COC(=O)C(C)(C)Oc2ccc(Cl)cc2)NC(=O)NC1C (stereo not given)	-7	17	-1	16	20	1	.	.
Oc1cccc(-c2nc3ccccc3s2)c1	.	-259	2	-148	-147	-8	.	-247
N=c1c2c(n(Cc3ccc(Br)cc3)c3c1CCC3)CCCC2	115*	52*	0	53*	43	0	40	32*
CCOc1cc(S(=O)(=O)NCc2ccncc2)ccc1Cl	111*	58*	1	65*	34	2	68*	98*
COc1ccc(/C=N\n2nnc3ccccc32)cc1	-9	-294	0	-147	-149	-17	.	-215
Cn1nc(-c2ccccc2)cc1NC(=O)c1ccccc1	-5	-3	-1	-22	0	0	.	.
COc1ccccc1C(=O)O/N=C(\N)c1ccccc1Cl	2	-49	0	-44	21	-1	.	.
CC(=O)Nc1ccc(/C(C)=N/Nc2nc(N3CCOCC3)nc(N3CCOCC3)n2)cc1	1	-42	2	-15	-23	0	.	.
C=CCNc1nc(-c2c(C)nc3ncccn23)cs1	-9	-6	1	-14	9	0	.	.
O=C(N=C1SC2CS(=O)(=O)CC2N1c1ccc(Cl)cc1Cl)C1CC1 (stereo not given)	3	-8	-1	3	-2	0	.	.
NS(=O)(=O)c1ccc(NC(=O)COC(=O)c2cc3ccccc3cc2O)cc1	-10	5	3	-16	10	1	.	.
CN1/C(=C\C(=O)C[n+]2ccc3ccccc3c2)C(C)(C)c2ccccc21	.	49*	-2	83*	40	.	79*	-3
Clc1ccccc1-c1nc(-c2ccc(Br)o2)no1	-3	-257	1	-163	-242	-10	-141	-264
COc1cc2nc(NC(=O)c3ccccc3)sc(=O)c2cc1OC	.	43*	2	82*	12	.	89*	54*
O=C(Nc1cccc(O)c1)c1cccc(NC(=O)c2cccs2)c1	-3	11	-1	-25	-20	1	.	.

Bioassay records deposited in PubChem BioAssay by several laboratories.
